About 8,800 targets were measured; listed, in parts, are those with a hit and a random draw of the rest. About 0.5% of all pairs of compound and target were hits. Values without a mark were called inactive.
What was measured:
Assay in all cases: log2 fold change, soluble protein after heating vs DMSO (PISA); higher = thermal stabilisation; K562 lysate, 10 uM; active = over 0.2 and 3.5 SD of the protein, either way, in both replicates (recomputed)
lapatinib = compound: CS(=O)(=O)CCNCc1ccc(-c2ccc3ncnc(Nc4ccc(OCc5cccc(F)c5)c(Cl)c4)c3c2)o1 [lapatinib]
Outline: (§1)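 Log-two fold change in thermal stability relative to solvent controls is reported from duplicates. For each sample, crude K562 extract from dounce-homogenised pellets in PBS pH 7.4 with 1 mM MgCl2, at 1 mg/mL protein, was treated with 10 μM compound for 30 min. Aliquots heated for 3 min across 48°C-58°C were pooled, brought to 0.5% NP-40 at 4°C and cleared at 21,000xg for 90 min. The supernatant was quantified by TMTpro 16plex LC-MS/MS with channel sums equalised.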

pictilisib = compound: CS(=O)(=O)N1CCN(Cc2cc3nc(-c4cccc5[nH]ncc45)nc(N4CCOCC4)c3s2)CC1 [pictilisib]
Outline: as §1

[1] = compound: C[C@H](C1=CC=C(C=C1)C(=O)NC2=C3C=CNC3=NC=C2)N
Outline: as §1

duvelisib = compound: C[C@H](Nc1ncnc2nc[nH]c12)c1cc2cccc(Cl)c2c(=O)n1-c1ccccc1 [duvelisib]
Outline: as §1

gandotinib = compound: Cc1cc(Nc2cc(CN3CCOCC3)c3nc(C)c(Cc4ccc(Cl)cc4F)n3n2)n[nH]1 [gandotinib]
Outline: as §1

tozasertib = compound: Cc1cc(Nc2cc(N3CCN(C)CC3)nc(Sc3ccc(NC(=O)C4CC4)cc3)n2)n[nH]1 [tozasertib]
Outline: as §1

bafetinib = compound: Cc1ccc(NC(=O)c2ccc(CN3CC[C@H](N(C)C)C3)c(C(F)(F)F)c2)cc1Nc1nccc(-c2cncnc2)n1 [bafetinib]
Outline: as §1

[2] = compound: Cc1cccc(CC(=O)N2CCc3c2ccc(-c2cn(C)c4ncnc(N)c24)c3F)n1
Outline: as §1

nilotinib = compound: Cc1cn(-c2cc(NC(=O)c3ccc(C)c(Nc4nccc(-c5cccnc5)n4)c3)cc(C(F)(F)F)c2)cn1 [nilotinib]
Outline: as §1

[3] = compound: Cc1nc(Nc2n[nH]c3c2CN(C(=O)N[C@H](CN(C)C)c2ccccc2)C3(C)C)c2sccc2n1
Outline: as §1

dasatinib = compound: Cc1nc(Nc2ncc(C(=O)Nc3c(C)cccc3Cl)s2)cc(N2CCN(CCO)CC2)n1 [dasatinib]
Outline: as §1

[4] = compound: Cc1ncc(-c2ccnc(Nc3ccc(S(C)(=O)=O)cc3)n2)n1C(C)C
Outline: as §1

[5] = compound: Cn1cc(-c2ccc3c(c2)CCN3C(=O)Cc2cccc(C(F)(F)F)c2)c2c(N)ncnc21
Outline: as §1

tipifarnib = compound: Cn1cncc1[C@@](N)(c1ccc(Cl)cc1)c1ccc2c(c1)c(-c1cccc(Cl)c1)cc(=O)n2C [tipifarnib]
Outline: as §1

[6] = compound: NC(=O)c1cnc(N[C@@H]2CCCC[C@@H]2N)nc1Nc1cccc(-n2nccn2)c1
Outline: as §1

[7] = compound: NC1(c2ccc(-c3nc4ccn5c(=O)[nH]nc5c4cc3-c3ccccc3)cc2)CCC1
Outline: as §1

crizotinib = compound: C[C@@H](Oc1cc(-c2cnn(C3CCNCC3)c2)cnc1N)c1c(Cl)ccc(F)c1Cl [crizotinib]
Outline: as §1

doramapimod = compound: Cc1ccc(-n2nc(C(C)(C)C)cc2NC(=O)Nc2ccc(OCCN3CCOCC3)c3ccccc23)cc1 [doramapimod]
Outline: as §1

quisinostat = compound: Cn1cc(CNCC2CCN(c3ncc(C(=O)NO)cn3)CC2)c2ccccc21 [quisinostat]
Outline: as §1

[8] = compound: NC(=O)Nc1cc(-c2cccc(F)c2)sc1C(=O)N[C@H]1CCCNC1
Outline: as §1

UniProt P0C1Z6, sequence (P0C1Z6 whole entry, looked up): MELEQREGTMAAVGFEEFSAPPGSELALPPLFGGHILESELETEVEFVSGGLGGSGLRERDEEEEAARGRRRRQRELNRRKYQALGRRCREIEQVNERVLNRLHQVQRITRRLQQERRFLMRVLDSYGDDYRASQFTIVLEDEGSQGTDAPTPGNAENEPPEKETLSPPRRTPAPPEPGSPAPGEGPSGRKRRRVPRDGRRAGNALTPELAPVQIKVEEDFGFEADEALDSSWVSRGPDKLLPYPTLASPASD
UniProt Q8TD43, sequence (Q8TD43 whole entry, looked up): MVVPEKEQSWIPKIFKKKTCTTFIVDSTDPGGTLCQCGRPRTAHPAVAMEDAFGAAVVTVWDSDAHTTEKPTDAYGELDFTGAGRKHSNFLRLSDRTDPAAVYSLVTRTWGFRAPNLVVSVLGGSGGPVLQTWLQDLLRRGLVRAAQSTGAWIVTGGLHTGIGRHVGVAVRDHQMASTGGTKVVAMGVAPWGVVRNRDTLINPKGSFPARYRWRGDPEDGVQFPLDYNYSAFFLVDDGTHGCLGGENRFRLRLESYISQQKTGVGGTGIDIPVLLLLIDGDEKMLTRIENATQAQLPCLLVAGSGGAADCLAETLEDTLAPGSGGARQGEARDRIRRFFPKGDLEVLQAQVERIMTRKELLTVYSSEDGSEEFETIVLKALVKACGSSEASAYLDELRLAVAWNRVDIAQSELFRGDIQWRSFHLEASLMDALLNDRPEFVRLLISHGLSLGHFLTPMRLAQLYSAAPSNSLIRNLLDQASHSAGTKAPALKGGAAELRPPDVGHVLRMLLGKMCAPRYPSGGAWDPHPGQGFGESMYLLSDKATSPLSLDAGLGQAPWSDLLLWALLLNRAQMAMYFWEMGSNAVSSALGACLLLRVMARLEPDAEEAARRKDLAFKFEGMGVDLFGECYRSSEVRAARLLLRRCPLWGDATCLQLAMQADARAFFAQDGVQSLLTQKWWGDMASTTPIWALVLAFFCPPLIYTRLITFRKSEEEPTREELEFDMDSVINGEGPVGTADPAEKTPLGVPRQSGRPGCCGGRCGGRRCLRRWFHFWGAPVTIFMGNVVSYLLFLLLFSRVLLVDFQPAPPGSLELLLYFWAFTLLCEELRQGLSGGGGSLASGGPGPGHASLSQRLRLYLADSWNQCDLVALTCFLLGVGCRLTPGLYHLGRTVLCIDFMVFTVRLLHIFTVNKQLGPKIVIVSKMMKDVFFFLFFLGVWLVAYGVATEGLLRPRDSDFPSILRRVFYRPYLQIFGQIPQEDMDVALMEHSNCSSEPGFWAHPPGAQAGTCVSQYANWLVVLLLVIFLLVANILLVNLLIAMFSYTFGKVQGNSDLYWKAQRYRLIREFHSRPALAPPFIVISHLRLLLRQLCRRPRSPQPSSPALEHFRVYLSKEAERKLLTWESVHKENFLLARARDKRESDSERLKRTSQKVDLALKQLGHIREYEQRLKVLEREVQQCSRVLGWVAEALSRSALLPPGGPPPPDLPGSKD
UniProt Q14CS0, sequence (Q14CS0 whole entry, looked up): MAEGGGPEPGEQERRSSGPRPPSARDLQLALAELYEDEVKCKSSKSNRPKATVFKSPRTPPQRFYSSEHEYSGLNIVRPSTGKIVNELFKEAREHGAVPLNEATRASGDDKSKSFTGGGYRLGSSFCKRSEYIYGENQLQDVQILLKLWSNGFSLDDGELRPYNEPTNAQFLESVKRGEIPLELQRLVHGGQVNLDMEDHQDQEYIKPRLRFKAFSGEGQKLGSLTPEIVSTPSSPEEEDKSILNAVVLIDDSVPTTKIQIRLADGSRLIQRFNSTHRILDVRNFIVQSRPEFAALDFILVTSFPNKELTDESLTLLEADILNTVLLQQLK
UniProt P62328, sequence (P62328 whole entry, looked up): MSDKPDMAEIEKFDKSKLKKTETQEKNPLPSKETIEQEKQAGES
UniProt Q9NYB0, sequence (Q9NYB0 whole entry, looked up): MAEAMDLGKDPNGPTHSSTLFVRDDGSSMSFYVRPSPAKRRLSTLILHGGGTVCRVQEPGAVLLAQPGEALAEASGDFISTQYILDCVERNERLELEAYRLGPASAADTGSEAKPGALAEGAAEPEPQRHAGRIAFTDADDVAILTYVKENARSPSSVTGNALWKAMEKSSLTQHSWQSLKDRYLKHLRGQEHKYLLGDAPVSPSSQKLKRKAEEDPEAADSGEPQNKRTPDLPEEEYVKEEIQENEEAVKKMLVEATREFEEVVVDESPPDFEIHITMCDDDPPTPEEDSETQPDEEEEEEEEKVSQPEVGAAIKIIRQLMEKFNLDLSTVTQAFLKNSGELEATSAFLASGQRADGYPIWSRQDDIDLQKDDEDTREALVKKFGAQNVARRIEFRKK
UniProt Q53S58, sequence (Q53S58 whole entry, looked up): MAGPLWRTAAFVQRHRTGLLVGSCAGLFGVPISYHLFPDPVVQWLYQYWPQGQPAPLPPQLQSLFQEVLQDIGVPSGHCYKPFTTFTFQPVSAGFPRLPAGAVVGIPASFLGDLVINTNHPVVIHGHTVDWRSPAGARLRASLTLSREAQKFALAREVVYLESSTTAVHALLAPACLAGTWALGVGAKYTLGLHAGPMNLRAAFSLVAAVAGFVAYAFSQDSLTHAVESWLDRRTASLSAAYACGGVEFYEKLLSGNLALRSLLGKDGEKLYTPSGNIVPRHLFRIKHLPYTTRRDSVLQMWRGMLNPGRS
UniProt Q14157, sequence (Q14157 whole entry, looked up): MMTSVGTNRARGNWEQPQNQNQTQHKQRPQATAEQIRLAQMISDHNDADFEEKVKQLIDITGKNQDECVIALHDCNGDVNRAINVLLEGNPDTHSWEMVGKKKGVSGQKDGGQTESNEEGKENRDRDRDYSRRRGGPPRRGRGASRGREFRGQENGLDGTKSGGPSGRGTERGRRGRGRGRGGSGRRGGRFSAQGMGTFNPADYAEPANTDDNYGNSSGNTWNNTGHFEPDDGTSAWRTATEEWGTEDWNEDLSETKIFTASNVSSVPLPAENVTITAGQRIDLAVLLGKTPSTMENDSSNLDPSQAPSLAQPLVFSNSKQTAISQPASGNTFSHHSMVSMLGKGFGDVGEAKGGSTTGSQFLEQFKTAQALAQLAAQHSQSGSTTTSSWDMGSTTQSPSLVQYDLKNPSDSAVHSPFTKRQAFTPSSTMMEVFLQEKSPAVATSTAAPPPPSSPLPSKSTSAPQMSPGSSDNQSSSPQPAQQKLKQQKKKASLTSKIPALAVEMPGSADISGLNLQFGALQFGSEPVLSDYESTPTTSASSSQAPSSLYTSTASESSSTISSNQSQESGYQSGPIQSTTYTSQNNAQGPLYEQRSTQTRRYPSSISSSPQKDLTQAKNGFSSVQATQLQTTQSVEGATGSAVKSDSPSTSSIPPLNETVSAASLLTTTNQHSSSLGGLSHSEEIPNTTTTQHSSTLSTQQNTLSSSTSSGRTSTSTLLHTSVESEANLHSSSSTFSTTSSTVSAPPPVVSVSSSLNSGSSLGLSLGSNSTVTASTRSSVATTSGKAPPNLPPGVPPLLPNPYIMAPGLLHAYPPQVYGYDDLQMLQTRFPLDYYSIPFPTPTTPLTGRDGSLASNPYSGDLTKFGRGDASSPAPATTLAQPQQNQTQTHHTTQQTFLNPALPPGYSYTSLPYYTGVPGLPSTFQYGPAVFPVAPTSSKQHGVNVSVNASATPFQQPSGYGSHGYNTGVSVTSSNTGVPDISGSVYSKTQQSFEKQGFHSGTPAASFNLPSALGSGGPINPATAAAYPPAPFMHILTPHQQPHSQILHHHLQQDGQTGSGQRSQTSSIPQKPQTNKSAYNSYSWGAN
UniProt P22314, sequence (P22314 whole entry, looked up): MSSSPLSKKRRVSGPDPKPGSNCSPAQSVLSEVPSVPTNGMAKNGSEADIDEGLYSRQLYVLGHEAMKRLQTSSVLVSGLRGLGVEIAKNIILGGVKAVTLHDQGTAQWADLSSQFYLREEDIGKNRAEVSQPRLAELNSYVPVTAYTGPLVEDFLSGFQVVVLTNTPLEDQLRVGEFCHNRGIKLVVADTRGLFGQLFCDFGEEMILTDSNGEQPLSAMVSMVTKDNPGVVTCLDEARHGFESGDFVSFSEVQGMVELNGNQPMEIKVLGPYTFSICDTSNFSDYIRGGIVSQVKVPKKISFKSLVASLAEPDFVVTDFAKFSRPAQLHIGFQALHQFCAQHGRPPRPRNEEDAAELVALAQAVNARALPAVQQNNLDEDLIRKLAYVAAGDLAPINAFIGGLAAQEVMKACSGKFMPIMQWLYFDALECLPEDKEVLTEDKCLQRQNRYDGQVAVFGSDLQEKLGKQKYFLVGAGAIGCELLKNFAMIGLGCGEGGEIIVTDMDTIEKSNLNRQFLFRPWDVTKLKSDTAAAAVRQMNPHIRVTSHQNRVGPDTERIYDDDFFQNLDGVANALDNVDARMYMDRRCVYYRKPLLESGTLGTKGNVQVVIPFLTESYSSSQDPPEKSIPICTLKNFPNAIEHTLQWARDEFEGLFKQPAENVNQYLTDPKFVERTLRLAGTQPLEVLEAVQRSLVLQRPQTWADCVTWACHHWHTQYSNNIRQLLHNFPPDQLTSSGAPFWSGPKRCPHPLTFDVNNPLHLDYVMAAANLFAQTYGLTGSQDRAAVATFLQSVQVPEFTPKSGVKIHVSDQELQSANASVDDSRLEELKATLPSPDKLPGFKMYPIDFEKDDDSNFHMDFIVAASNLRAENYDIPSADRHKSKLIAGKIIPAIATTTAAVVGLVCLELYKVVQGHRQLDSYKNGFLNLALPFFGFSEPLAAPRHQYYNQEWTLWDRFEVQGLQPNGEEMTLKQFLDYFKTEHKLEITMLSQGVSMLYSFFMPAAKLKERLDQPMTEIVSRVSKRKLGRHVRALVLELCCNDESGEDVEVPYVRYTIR
UniProt Q9NRX6, sequence (Q9NRX6 whole entry, looked up): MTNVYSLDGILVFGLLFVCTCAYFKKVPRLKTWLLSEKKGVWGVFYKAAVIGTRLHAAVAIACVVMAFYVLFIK

Row | Target | log2 fold change (lapatinib) | log2 fold change (pictilisib) | log2 fold change [1] | log2 fold change (duvelisib) | log2 fold change (gandotinib) | log2 fold change (tozasertib) | log2 fold change (bafetinib) | log2 fold change [2] | log2 fold change (nilotinib) | log2 fold change [3] | log2 fold change (dasatinib) | log2 fold change [4] | log2 fold change [5] | log2 fold change (tipifarnib) | log2 fold change [6] | log2 fold change [7] | log2 fold change (crizotinib) | log2 fold change (doramapimod) | log2 fold change (quisinostat) | log2 fold change [8]
1 | UBXN2B (UniProt Q14CS0) | -0.226 | -0.036 | -0.01 | 0.07 | 0.213 | 0.027 | 0.003 | -0.005 | -0.04 | -0.068 | 0.08 | -0.208 | -0.099 | 0.021 | -0.024 | -0.06 | – | – | – | –
2 | UFSP2 (UniProt Q9NUQ7) | -0.02 | -0.008 | -0.012 | 0.009 | -0.004 | 0.017 | -0.028 | 0.017 | -0.004 | -0.015 | 0.007 | -0.038 | -0.002 | -0.001 | 0.002 | -0.035 | -0.022 | 0.002 | 0.004 | 0.016
3 | TMSB4X (UniProt P62328) | 0.12 | -0.553 | -0.132 | – | 0.65 | 0.123 | -0.546 | -0.166 | -0.105 | -0.107 | – | 0.115 | – | -0.071 | -0.027 | 0 | 0.015 | -0.24 | -0.024 | 0.263
4 | TUBB6 (UniProt K7ES63) | -0.1 | 0.021 | -0.178 | – | 0.042 | 0.122 | -0.278 | 0.253 | -0.051 | 0.112 | – | -0.155 | – | 0.08 | 0.08 | -0.008 | -0.277 | 0.2 | -0.267 | 0.049
5 | TERF2IP (UniProt Q9NYB0) | -0.007 | 0.007 | 0.249 (active) | 0.022 | -0.122 | -0.023 | 0.004 | -0.181 | 0.012 | 0.013 | 0.018 | 0.009 | 0.005 | -0.012 | -0.017 | -0.003 | 0.021 | -0.016 | 0.024 | 0.011
6 | TUBAL3 (UniProt A6NHL2) | -0.07 | -0.034 | -0.434 | -0.001 | 0.312 | 0.09 | -0.232 | 0.567 (active) | 0.068 | -0.189 | -0.074 | 0.103 | 0.082 | 0.141 | -0.025 | -0.142 | – | – | – | –
7 | UBA1 (UniProt P22314) | -0.005 | -0.003 | -0.012 | 0.011 | -0.017 | -0.005 | -0.017 | 0.023 | -0.004 | 0.014 | -0.026 | 0.002 | 0.028 | -0.01 | 0.008 | -0.011 | -0.037 | 0.009 | -0.019 | 0.019
8 | TMEM167B (UniProt Q9NRX6) | -0.045 | -0.034 | -0.339 (active) | – | 0.133 | -0.003 | -0.075 | 0.128 | 0.006 | 0.031 | – | 0.014 | – | -0.013 | 0.005 | -0.019 | 0.006 | -0.083 | -0.016 | 0.027
9 | TFPT (UniProt P0C1Z6) | -0.004 | 0.032 | – | -0.005 | – | – | -0.004 | – | – | – | 0.009 | – | 0.006 | – | 0.023 | -0.002 | – | – | – | –
10 | TMEM177 (UniProt Q53S58) | 0.018 | 0.002 | -0.005 | – | -0.125 | -0.016 | -0.059 | -0.013 | – | – | – | – | – | – | 0.029 | 0.067 | 0.053 | -0.056 | -0.018 | 0.036
11 | TNIK isoform 5 (UniProt Q9UKE5) | -0.098 | 0.046 | 0.051 | 0.009 | 0.025 | – | -0.055 | -0.02 | – | – | 0.187 | – | 0.019 | – | 0.019 | – | -0.035 | 0.311 | -0.218 | 0.539 (active)
12 | TMEM161B (UniProt Q8NDZ6) | -0.057 | -0.05 | 0.009 | – | -0.289 (active) | 0.009 | 0.007 | 0.077 | 0.419 (active) | -0.014 | – | 0.053 | – | -0.117 | -0.005 | -0.064 | 0.007 | -0.03 | -0.07 | 0.046
13 | TUBGCP3 (UniProt Q96CW5) | -0.017 | 0.012 | -0.012 | 0.036 | -0.054 | 0.027 | -0.057 | 0.013 | -0.031 | 0.029 | -0.038 | 0.043 | 0.038 | -0.023 | 0.002 | 0.012 | -0.055 | 0.014 | -0.083 | 0.009
14 | TENM4 (UniProt Q6N022) | -0.169 | -0.065 | 0.415 | – | -0.028 | – | -0.148 | -0.032 | – | – | – | – | – | – | -0.081 | – | -0.07 | -0.068 | -0.13 | 0.033
15 | UCHL5 (UniProt Q5LJA9) | 0.027 | 0.001 | -0.07 | 0.082 | -0.074 | 0.003 | -0.07 | -0.156 | – | – | -0.214 | – | -0.075 | – | 0.009 | 0.006 | -0.036 | 0.067 | -0.186 | -0.024
16 | UBAP2L isoform 1 (UniProt Q14157) | – | -0.116 | – | – | – | – | 0.56 | – | -0.03 | -0.081 | – | 0.09 | – | -0.067 | – | – | 0.376 | -0.26 | 0.613 | 0.081
17 | TRPM4 (UniProt Q8TD43) | – | -0.085 | -0.654 (active) | 0.042 | 0.088 | – | -0.02 | 0.25 | – | – | -0.02 | – | -0.099 | – | – | 0.089 | 0.055 | -0.111 | -0.01 | 0.111

Reference: the supplement of paper PMC10849652
